Data reported in PubChem BioAssay AID2330 (Broad Institute, 2010).
Hit rate of the full screen: of about 37,000 compounds, about 2,800 (7.6%) were called active. Inconclusive results (about 1%) are left out. Rule as the data show it: active = inhibition above about 80%; inconclusive = no clear call, values can overlap the other calls; inactive = below that. Many of the other results were omitted from the sample, so actives are more common in it than they were.

Test: NOMO-1 AML cell viability reduction, primary screen, STK33 inhibitor project, CellTiter-Glo luminescence (AID 2330)
Conditions: NOMO-1 AML viability, 72 h, hits give high values, concentration not given here
In the case of `C[C@@H]1CN([C@H](C)CO)C(=O)Cc2cc(NS(=O)(=O)c3cccs3)ccc2O[C@@H]1CN(C)Cc1ccc(C(=O)O)cc1`, the inhibition is reported as -19.7% (inactive).
With `COc1ccccc1NC(=O)CSc1n[nH]c(C)n1` the inhibition was 4.79% (inactive).
With `O=C(Nc1ccccc1)Nc1cc(C2CC2)nn1-c1ccccc1` the inhibition was 16.4% (inactive).
In the case of `C[C@@H]1CN([C@@H](C)CO)C(=O)c2cccc(NC(=O)c3ccc(-c4nccs4)cc3)c2O[C@H]1CN(C)Cc1ccc(Cl)c(Cl)c1`, the inhibition is reported as 97.3% (active).
With `Cc1ccc(Cl)cc1NC(=O)CN(c1cccc(Cl)c1C)S(C)(=O)=O` the inhibition was 47.6% (inactive).
In the case of `COC(=O)c1c(-c2cccnc2)csc1NC(=O)c1cc(-c2ccc(C)o2)nc2ccccc12`, the inhibition is reported as 86.9% (active).
In the case of `O=C(CSc1nnc2ccc3ccccc3n12)Nc1ccc2c(c1)OCCO2`, the inhibition is reported as 12.1% (inactive).
For `CC(C)NC(=O)N(C)C[C@H]1Oc2ccc(NS(C)(=O)=O)cc2CC(=O)N([C@@H](C)CO)C[C@@H]1C`, the inhibition was -17.4% (inactive).
With `O=C(Cn1cc(C(=O)C2CC2)c2ccccc21)Nc1ccccc1Cl` the inhibition was 3.17% (inactive).
In the case of `C[C@H]1CN([C@@H](C)CO)C(=O)Cc2cc(NC(=O)Nc3ccc(F)cc3)ccc2O[C@H]1CN(C)S(=O)(=O)c1ccc(F)cc1`, the inhibition is reported as 126% (active).
With `C[C@@H]1CN([C@@H](C)CO)C(=O)c2cccc(NC(=O)Nc3ccc(C(F)(F)F)cc3)c2O[C@@H]1CN(C)S(=O)(=O)c1cccs1` the inhibition was 96.7% (active).
For `Cc1ccc(C)c(OCC(=O)Nc2ccccc2C#N)c1`, the inhibition was 15.4% (inactive).
With `C=CCn1c(SCc2nc3ccccc3[nH]2)nnc1-c1cccc(C)c1` the inhibition was 1.23% (inactive).
In the case of `CC(Sc1nc2ccccc2[nH]1)c1nc2ccccc2[nH]1` (stereo not given), the inhibition is reported as 4.08% (inactive).
With `CCCN(Cc1cc2cccc(C)c2[nH]c1=O)S(C)(=O)=O` the inhibition was 10.7% (inactive).
With `C[C@H]1CN([C@@H](C)CO)C(=O)Cc2cc(NC(=O)C3CC3)ccc2O[C@@H]1CN(C)C(=O)NC1CCCCC1` the inhibition was -0.0688% (inactive).
For `C[C@@H]1CN([C@@H](C)CO)C(=O)c2cc(NC(=O)Nc3ccc4c(c3)OCO4)ccc2O[C@@H]1CN(C)Cc1ccc(Oc2ccccc2)cc1`, the inhibition was 66% (inactive).
In the case of `C[C@@H]1CN([C@@H](C)CO)C(=O)c2cc(NC(=O)Cc3ccccc3)ccc2O[C@H]1CN(C)Cc1ccc(Cl)c(Cl)c1`, the inhibition is reported as 54.8% (inactive).
With `N#Cc1c(SCC(=O)Nc2ccc(F)cc2Cl)nc2c(c1C(F)(F)F)CCCCC2` the inhibition was 24.5% (inactive).
With `COc1cc2c(cc1NC(=O)CN(C)S(=O)(=O)c1ccc(Br)cc1)oc1ccccc12` the inhibition was -7.24% (inactive).
In the case of `O=c1[nH]c(CSCCO)nc2c1C1(CCCCC1)Cc1ccccc1-2`, the inhibition is reported as 8.91% (inactive).
In the case of `Cn1c(OCc2cccnc2)nc2c1c(=O)n(Cc1ccc(Cl)c(Cl)c1)c(=O)n2C`, the inhibition is reported as 27.8% (inactive).
In the case of `N=c1n(CC(=O)c2ccc(Cl)c(Cl)c2)c2ccccc2n1Cc1ccccc1`, the inhibition is reported as 92.6% (active).
For `O=C(O)CCCC(=O)Nc1ccc(F)cc1`, the inhibition was 13.9% (inactive).
With `CC(C)NC(=O)N(C)C[C@H]1Oc2c(NS(=O)(=O)c3cccs3)cccc2C(=O)N([C@H](C)CO)C[C@H]1C` the inhibition was -11.8% (inactive).
For `C[C@@H]1CN([C@H](C)CO)C(=O)c2cc(NC(=O)Nc3ccccc3)ccc2O[C@@H]1CN(C)Cc1ccc(Cl)c(Cl)c1`, the inhibition was 88.9% (active).
For `COc1ccc(C(=O)CSc2nc3ccc(OC)cc3[nH]2)cc1`, the inhibition was 3.9% (inactive).
For `C[C@@H]1CN([C@@H](C)CO)C(=O)Cc2cc(NC(=O)Cn3cnnn3)ccc2O[C@@H]1CN(C)S(=O)(=O)c1cn(C)cn1`, the inhibition was -10.4% (inactive).
With `C[C@H]1CN([C@@H](C)CO)C(=O)Cc2cc(N(C)C)ccc2O[C@@H]1CN(C)Cc1ccc(-c2ccccc2)cc1` the inhibition was 65.8% (inactive).
With `O=C1c2ccccc2C(=O)C1c1cc(=O)[nH]c2c1ccc1ccccc12` the inhibition was 11.8% (inactive).
For `COc1ccc(S(=O)(=O)N(C)C[C@H]2Oc3ccc(N(C)C)cc3C(=O)N([C@@H](C)CO)C[C@@H]2C)cc1`, the inhibition was 11.7% (inactive).
With `Cc1ccc(S(=O)(=O)N(C)C[C@H]2Oc3ccc(NC(=O)CCCCCC(=O)Nc4ccccc4N)cc3C(=O)N([C@H](C)CO)C[C@H]2C)cc1` the inhibition was 19.8% (inactive).
With `Oc1c(Cl)cc(Cl)cc1C1Nc2cc(C(F)(F)F)ccc2-n2cccc21` (stereo not given) the inhibition was 114% (active).
With `CN1C(=O)CC(c2ccccc2)C1=O` (stereo not given) the inhibition was 14.7% (inactive).
With `Cc1ccc(S(=O)(=O)N(C)C[C@H]2Oc3ccc(NS(=O)(=O)c4ccccc4)cc3CC(=O)N([C@@H](C)CO)C[C@H]2C)cc1` the inhibition was -0.416% (inactive).
In the case of `COc1ccc(CN(C)C[C@@H]2Oc3ccc(NC(=O)Nc4ccc(OC)cc4)cc3CC(=O)N([C@H](C)CO)C[C@H]2C)cc1`, the inhibition is reported as 22% (inactive).
In the case of `C[C@@H]1CN([C@@H](C)CO)C(=O)c2cc(NC(=O)Nc3cccc4ccccc34)ccc2O[C@@H]1CN(C)Cc1ccc(-c2ccccc2)cc1`, the inhibition is reported as 109% (active).
In the case of `Cc1noc(C)c1S(=O)(=O)Nc1ccc2c(c1)C(=O)N([C@@H](C)CO)C[C@H](C)[C@H](CN(C)Cc1ccc(C(=O)Nc3ccccc3N)cc1)O2`, the inhibition is reported as 104% (active).
With `C[C@H]1CN([C@@H](C)CO)C(=O)Cc2cc(NC(=O)Cc3cn(C)c4ccccc34)ccc2O[C@@H]1CN(C)Cc1ccccc1` the inhibition was 32.3% (inactive).
With `c1ccc(-n2c(SCc3nc4ccccc4s3)nnc2-c2ccncc2)cc1` the inhibition was 37.8% (inactive).
In the case of `C[C@@H]1CN([C@@H](C)CO)C(=O)c2cccc(NC(=O)c3nc4ccccc4s3)c2O[C@@H]1CN(C)Cc1ccc(Cl)c(Cl)c1`, the inhibition is reported as 87.1% (active).
With `C[C@@H]1CN([C@H](C)CO)C(=O)c2cccc(NC(=O)C3CCOCC3)c2O[C@H]1CN(C)S(=O)(=O)c1ccc(Cl)cc1` the inhibition was 7.24% (inactive).
In the case of `COc1ccccc1NC(=O)c1ccc(OCC(=O)Nc2ccccc2F)cc1`, the inhibition is reported as 2.43% (inactive).
With `COc1ccc(CN(C)C[C@H]2Oc3c(NC(=O)C4CCCCC4)cccc3C(=O)N([C@@H](C)CO)C[C@@H]2C)cc1` the inhibition was 15.7% (inactive).
In the case of `CNC[C@H]1Oc2c(NC(=O)C3CC3)cccc2C(=O)N([C@@H](C)CO)C[C@@H]1C`, the inhibition is reported as 15.2% (inactive).
With `CCc1cc(C(=O)OC)c(NC(=O)CC2Sc3ccc(C(F)(F)F)cc3NC2=O)s1` (stereo not given) the inhibition was 43.5% (inactive).
For `COc1ccc(S(=O)(=O)Nc2ccc3c(c2)CC(=O)N([C@@H](C)CO)C[C@@H](C)[C@@H](CN(C)Cc2ccc(C(=O)Nc4ccccc4N)cc2)O3)cc1`, the inhibition was 100% (active).
In the case of `O=C(CC(=O)c1ccccc1O)c1ccccc1`, the inhibition is reported as 42.5% (inactive).
In the case of `COc1ccc(CN(C)C[C@H]2Oc3ccc(NS(=O)(=O)c4ccc(Cl)cc4)cc3CC(=O)N([C@@H](C)CO)C[C@H]2C)cc1`, the inhibition is reported as 40.8% (inactive).
In the case of `C[C@H](CO)N1C[C@H](C)[C@H](CN(C)Cc2ccc(C(F)(F)F)cc2)Oc2ccc(NS(=O)(=O)c3ccc(Cl)cc3)cc2C1=O`, the inhibition is reported as 58.5% (inactive).
In the case of `CCOc1cc(S(=O)(=O)NC2CC(C)(C)NC(C)(C)C2)ccc1F`, the inhibition is reported as -9.77% (inactive).
With `C[C@@H]1CN([C@H](C)CO)C(=O)c2cc(NC(=O)Cc3ccccc3)ccc2O[C@H]1CN(C)S(=O)(=O)c1cn(C)cn1` the inhibition was 4.97% (inactive).
In the case of `COC(=O)c1ccccc1NC(=O)C(C)Oc1ccccc1F` (stereo not given), the inhibition is reported as 8.1% (inactive).
In the case of `O=C(OCC1OC(Oc2ccc(O)cc2COC(=O)C2(O)C(O)CCC(O)C2O)C(O)C(O)C1O)c1ccccc1` (stereo not given), the inhibition is reported as 17% (inactive).
In the case of `CCOc1ccc(NC(=O)C2CC(=O)n3c(nc4ccccc43)N2)cc1` (stereo not given), the inhibition is reported as 2.2% (inactive).
With `COc1ccc(NC(=O)N(C)C[C@@H]2Oc3c(NS(C)(=O)=O)cccc3C(=O)N([C@H](C)CO)C[C@H]2C)cc1` the inhibition was 12.7% (inactive).
For `COc1ccc(NC(=O)c2ccc(OCC(=O)Nc3ccccc3F)cc2)cc1Cl`, the inhibition was 19.2% (inactive).
For `CCn1c(=O)c2c(n3c(SCC(N)=O)nnc13)-c1ccccc1CC21CCCCC1`, the inhibition was 98.7% (active).
For `COC(=O)c1cc(OC)c(OC)cc1NC(=O)c1cc(-c2ccc(C)o2)nc2ccccc12`, the inhibition was 92.8% (active).
In the case of `COc1ccc2nc3c(nc2c1)C(=O)c1ccccc1C3=O`, the inhibition is reported as 29.2% (inactive).
With `COc1cc(OC)cc(C2C(C#N)=C(N)OC(N)=C2C#N)c1` the inhibition was 38.6% (inactive).
With `C[C@@H]1CN([C@H](C)CO)C(=O)Cc2cc(NS(C)(=O)=O)ccc2O[C@H]1CN(C)S(=O)(=O)c1ccccc1` the inhibition was -9.84% (inactive).
With `Cc1ccnc(NC(c2cccc([N+](=O)[O-])c2)c2ccc3ccc(C)nc3c2O)c1` (stereo not given) the inhibition was 101% (active).
In the case of `CC(C)NC(=O)Nc1ccc2c(c1)C(=O)N([C@@H](C)CO)C[C@@H](C)[C@H](CN(C)Cc1ccc(-c3ccccc3)cc1)O2`, the inhibition is reported as 36.3% (inactive).
With `O=C(c1cc([N+](=O)[O-])ccc1NCc1cccnc1)N1CCOCC1` the inhibition was -0.79% (inactive).
For `O=C(NCCN1CCCCC1)Nc1cccc(Cl)c1`, the inhibition was 6.03% (inactive).
In the case of `CC(C)=CCCC1(C)C=Cc2c(ccc3c2[nH]c2cc(O)c(C)cc23)O1` (stereo not given), the inhibition is reported as 108% (active).
For `COc1ccc(NC(=O)Nc2ccc3c(c2)C(=O)N([C@@H](C)CO)C[C@@H](C)[C@H](CN(C)Cc2ccc(Cl)c(Cl)c2)O3)cc1`, the inhibition was 39.3% (inactive).
For `Cc1noc(C)c1NC(=O)Nc1cccc2c1O[C@H](CN(C)C(=O)Nc1ccccc1)[C@@H](C)CN([C@H](C)CO)C2=O`, the inhibition was 30.8% (inactive).
With `C[C@@H]1CN([C@@H](C)CO)C(=O)c2cc(NS(=O)(=O)c3ccccc3)ccc2O[C@@H]1CN(C)Cc1ccc(C(=O)Nc2ccccc2N)cc1` the inhibition was 110% (active).
